Screens (PubChem BioAssay)
Shown are actives, neighbours in structure and some others; about 0.4% of the full set was active somewhere.
FMDV RLuc: Primary qHTS Assay for Foot and Mouth Disease Virus Antivirals against NCGC Sytravon and CBC Compound Libraries: Renilla Luciferase Signal. Potency, µM (titrated, usually from 57.5 µM), for inactives: at the highest dose activity change, negative = inhibition, hits mostly inhibitors. 0.32% of 120,000 active. FMDV replicon cells, Renilla luciferase signal; also: nearly all actives have a fitted effect of over 55% in size
FMDV FLuc: Primary qHTS Assay for Foot and Mouth Disease Virus Antivirals against NCGC Sytravon and CBC Compound Libraries: Firefly Luciferase Signal; FMDV antiviral cell assay, firefly luciferase signal; Potency, µM (doses to about 57.5 µM), without a hit: at the highest dose activity change, negative = inhibition, usual class: inhibitors; 0.23% of 120,000 active; also: nearly all actives have a fitted effect of over 60% in size
* = called active by the depositor; ? = inconclusive; ! = not active in a repeat; [ ] = another dose, or the depositor's remark. Calls follow the shape of the full dose curve. % is scaled to controls: 0 for no effect and ±100 for the full control effect; potency is read from the fitted curve at half-maximal effect.

SMILES	FMDV RLuc	FMDV FLuc
CCC(=O)Nc1nnc(SCc2cc(=O)c3cc(C)ccc3[nH]2)s1	-17%	-1%
CC(=O)c1c(C)[nH]c(C(=O)OC(C)c2nnc(-c3cccc(C)c3)o2)c1C (stereo unspecified)	0%	-27%
CC1(C(=O)NCc2ccccc2)Cn2nc(-c3ccccc3)cc2C(=O)N1CCc1ccco1 (stereo unspecified)	96%	10%
CCOC(=O)C1=C(Nc2ccccc2)O/C(=C\c2ccc(OC(F)F)cc2OC(F)F)C1=O	?	10µM*
CCC(CC)C(=O)Nc1nnc(SCc2cc(=O)c3ccccc3[nH]2)s1	8.9µM*	13µM*
COc1cc(Cl)c(C)cc1NC(=O)CCOc1cc(C)ccc1C	-6%	-6%
N#C/C(=C\c1cccc(OC(=O)c2ccccc2Cl)c1)C(=O)Nc1cccc(C(F)(F)F)c1	1%	128%
COC1CC(OC2CCC3(C)C(CC[C@@H]4[C@@H]3CCC3(C)C(C5=CC(=O)OC5)C(OC(C)=O)CC43O)C2)OC(C)C1O (stereo partly specified)	-76%	-83%
O=C(CSc1ccc(N2CCC(C(=O)N3CCCCC3)CC2)nn1)Nc1ccc2c(c1)CCC2	3.2µM*	4µM*
Cc1ccc(C(=O)NCCCN2CCCC2)cc1	-14%	16%
O=C1CCCc2c(O)cccc21	-7%	22%[11.5 µM]
Cc1c(O)ccc2c(CN3CCN(Cc4cccc(C(F)(F)F)c4)CC3)cc(=O)oc12	-38%	-45%
CC(C)(C)c1ccc(C(=O)NC(CC(=O)O)c2ccc(C(C)(C)C)cc2)cc1 (stereo unspecified)	-11%[1.06 µM]	58%
COc1cc(C2CC(=O)c3c([nH]c(C(=O)OC4CCCC4)c3C)C2)cc(OC)c1OC (stereo unspecified)	8.9µM*	?
CC(=O)Nc1ccc(NC(=O)C(C)OC(=O)c2cn(C)c3ccccc23)cc1 (stereo unspecified)	-13%	-6%
Cn1cnc2c1c(=O)n(CC(=O)NCc1ccccc1F)c(=O)n2C	17%	0%
Cc1cc(C)cc(NC(=O)c2ccc3nsnc3c2)c1	10%	145%
Cc1ccc(NC(=O)COC(=O)c2ccc3ccccc3n2)c(C)c1	22µM*	?
O=C(Nc1cccc(Cl)c1)c1nc2ccccc2nc1N1CCCC1	3%	-4%
CCOC(=O)C(C#N)c1nc2ccccc2nc1N1CCCC1 (stereo unspecified)	-13%	-4%
Clc1ccc(-n2ncc3c(NC4CCCCCCCCCCC4)ncnc32)cc1	-5%	5%
Cc1nc2ccc(NS(=O)(=O)c3ccc(C)c(C)c3)cc2s1	96%	?
C[C@H]1O[C@@H](O[C@H]2CC[C@@]3(C)[C@H](CC[C@@H]4[C@@H]3C[C@@H](O)[C@]3(C)[C@@H](C5=CC(=O)OC5)CC[C@]43O)C2)C[C@H](O)[C@@H]1O[C@H]1C[C@H](O)[C@H](O[C@H]2C[C@H](O)[C@H](O[C@@H]3O[C@H](CO)[C@@H](O)[C@H](O)[C@H]3O)[C@@H](C)O2)[C@@H](C)O1	-78%	-80%[11.5 µM]
CC(=O)c1c(C)[nH]c(C(=O)C(C)Sc2ccccc2Br)c1C (stereo unspecified)	0%	25µM*
O=C(COC(=O)c1ccccc1-c1ccc(C(F)(F)F)cc1)c1ccc([N+](=O)[O-])cc1	-19%	-15%
SMILES	FMDV RLuc	FMDV FLuc
COc1ccccc1C1SCC(=O)Nc2c1c(C)nn2-c1cccc(C)c1 (stereo unspecified)	6%	-14%
CC(=O)N1c2ccccc2C(=O)C1N1CCN(c2cccc(C(F)(F)F)c2)CC1 (stereo unspecified)	-17%	-22%
Clc1ccc(-c2ccc(CNCC3CCNCC3)o2)c(Cl)c1	28µM*	?
Cn1c(=O)c2c(nc(NCCO)n2Cc2cccc(Br)c2)n(C)c1=O	13µM*	?
COc1ccc(C(=O)Nc2ccc3c(c2)N(C2CCCC2)C(=O)c2ccccc2S3)cc1OC	10µM*	?
Cc1cccc(CN2CCCN(c3cccc(C(=O)N4CCN(c5ccccc5)CC4)c3)C2=O)c1	10µM*	?
COc1cc(Cl)c(C)cc1NC(=O)CCn1cnc2onc(-c3ccc(F)cc3)c2c1=O	-1%	9%
Cc1cccc(OCc2nc3c4c(ncn3n2)OC2=C(C(=O)CCC2)C4c2ccco2)c1C (stereo unspecified)	?	20µM*
CCc1cccc(NC(=O)c2cccc3c2C(=O)N(C2CCCCC2)C3)c1	-5%	?
O=C(Nc1c(Cl)cccc1Cl)C1=C(c2ccccc2)S(=O)(=O)CCO1	16µM*	?
O=C(NCc1cccc(Cl)c1)c1cc2ccc3cccnc3c2[nH]1	22%	26%
O=C(Nc1ccc(S(=O)(=O)N2CCCCC2c2cccnc2)cc1)c1ccc(Br)cc1 (stereo unspecified)	?	25µM*
COc1ccc(NC(=O)Nc2cc(-c3cn4cccnc4n3)ccc2C)cc1	-5%	31%
COc1cccc(CN2CCC(C(O)(c3ccccc3)c3ccccc3)CC2)c1OC	16%[1.06 µM]	?
CC(C)S(=O)(=O)c1oc(-c2ccc(F)cc2)nc1S(=O)(=O)c1ccccc1	4%	?
COC(=O)[C@@H](NC(=O)c1snnc1-c1ccc(OC)cc1)C(C)C	-11%	-9%
CCc1ccc(OCc2nnc(SCc3cc(=O)c4ccccc4[nH]3)n2CC)cc1	16µM*	?
COc1ccc(OC)c2[nH]c(C(=O)NCC(=O)N3CCN(Cc4ccccc4)CC3)cc12	-16%	-12%
CCOC(=O)NC(Nc1ccc(F)c(F)c1)(C(=O)OCC)C(F)(F)F (stereo unspecified)	73%	72%
CCS(=O)(=O)N1CCC(C(=O)N2CCN(c3cc(Cl)ccc3C)CC2)CC1	-25%	-19%
Cc1ccc(C(=O)N2CCC(c3nc4cc(C(F)(F)F)ccc4s3)CC2)cn1	14µM*	?
Cc1ccc(OCC(O)Cn2c(NCC(=O)O)nc3c2c(=O)n(C)c(=O)n3C)cc1 (stereo unspecified)	-16%	-6%
CCc1c(C)sc2c1CCN(Cc1ccccc1C#N)C2c1ccccc1 (stereo unspecified)	16%	18%
COc1ccc2sc(N(Cc3cccnc3)C(=O)c3cccs3)nc2c1	3.2µM*	?
COc1ccc(C(=O)Nc2ccc3oc(-c4ccc(F)cc4Cl)nc3c2)cc1	6%	9%
SMILES	FMDV RLuc	FMDV FLuc
CC(=O)c1c(C)[nH]c(C(=O)OC(C)c2nc(-c3ccccc3)no2)c1C (stereo unspecified)	28µM*	?
CCN(CC)c1cc(C)nc(Nc2ccc(NC(=O)CCCc3ccccc3)cc2)n1	32µM*	?
Cc1nc(-c2ccc(CCNC(=O)c3nccnc3N)s2)cs1	?	26%
CCOc1ccccc1NC(=O)Cn1nc(N2CCN(c3ccccc3)CC2)ccc1=O	18%	-11%
Cc1cccc(COc2ccc(/C=C(\C#N)c3nc4ccccc4[nH]3)cc2)c1	?	0%
COc1ccc(-c2noc(CCCC(=O)Nc3cccc(Cl)c3C)n2)cc1	-12%	-14%
CCCCCCc1ccc(C(=O)Oc2ccc(Cl)cc2)cc1	-7%	-7%
Cc1ccc(Cl)cc1N1CCN(C(=O)C2CCN(c3nnc(-n4c(C)ccc4C)s3)CC2)CC1	?	10µM*
O=S(=O)(Nc1nc2ccccc2nc1Nc1cccc(F)c1)c1cccc(Cl)c1	4µM*	3.5µM*
CCOc1ccc(-c2nc(CSCC(=O)N3CCN(c4cccc(C(F)(F)F)c4)CC3)c(C)o2)cc1	?	28µM*
COc1ccc(CNCCc2ccc(Cl)cc2)cc1	-27%	7%
Cc1ccc2c(c1)Sc1ccc(C)cc1S2	5%	19%
C[C@H]1O[C@@H](O[C@H]2[C@@H](O)C[C@H](O[C@H]3[C@@H](O)C[C@H](O[C@H]4CC[C@@]5(C)[C@H](CC[C@@H]6[C@@H]5CC[C@]5(C)[C@@H](C7=CC(=O)OC7)CC[C@]65O)C4)O[C@@H]3C)O[C@@H]2C)C[C@H](O)[C@@H]1O	-74%	?
c1ccc2c(C3=NNC(=NC4CCCCC4)SC3)c[nH]c2c1	0%	138%
